The sequences below were run against FYTTD1 (assay: pooled miR-30 sensor sort-seq; sequence = guide strand). Conditions: shRNA.
Note: reference of the scale not given here.

Sequence	sensor-assay potency score (higher = more potent)
TAGGTCTCTTGAGAACTGCTAC	-0.309
TGCTACTACATCGTCTAGCAGT	-0.935
TTTAATTTATTTCCACTCCTGG	-0.341
TAGTCTTGGAAAATTCTGCTTC	0.266
TTCTCTTTGCTACTACATCGTC	-0.513
TTATTTTTTCTGCTTAGCTGGC	-0.29
TACTACATCGTCTAGCAGTTGT	0.276
TAGCTGGCTAGGTCTCTTGAGA	-1.72
TTGTATGTGAGAGTGGCTCTTT	-0.0403
TATTCTTGTCACTTAGAGGTGG	0.0654
TTAAAAATGAAGGTACAGCAGT	-0.441
TTCTGTATTCAACTGGGCCTGC	-0.211

Each sequence was assayed against FZD1 in the same assay as above. Conditions: shRNA.

Sequence	sensor-assay potency score (higher = more potent)
TTTCACTAGAGGGTAGAACTGG	-0.532
TTGAGGGTCTTGCCGGACCAGA	-1.52
TTGCTGTTGGTGAGCCTCGTGT	-1.11
TAGAACTTCCTCCAGGAGTTGA	-0.794
TACAGCACGCTGAAGACGCCAA	-0.38
TTTGCTGTTGGTGAGCCTCGTG	-0.218
TTCACTAGAGGGTAGAACTGGT	0.461
TGTCATTACACACCACTCGGTC	-0.427
